# Records with an inconclusive call do not appear. The source made the active and inactive calls. Calls come from the whole dose curve; as a rule, active = well fitted curve in the direction sought with a large enough effect; inconclusive = small, poorly fitted or top-dose-only effect, or another doubt; inactive = no such curve, though single readings can be large; an effect the other way counts as inactive or inconclusive.
# Test system: not listed separately
# Test: P-glycoprotein substrates identified in KB-8-5-11 adenocarcinoma cell line, qHTS therapeutic library screen (AID 1346987); note: nearly all actives have a fitted effect of over 65% in size
# Details: KB-8-5-11 (P-gp overexpressing) viability, CellTiter-Glo, 72 h; series mostly up to 44.5 µM; activity change, negative = cytotoxicity: at the top concentration
# Method in brief: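 KB-8-5-11, a colchicine-selected P-gp-overexpressing KB-3-1 subline, was grown without colchicine for the assay. Cells were seeded at 500 cells/well, dosed in concentration-response and incubated 72 h at 37 degree C, 5% CO2. Viability was read by CellTiter-Glo luminescence.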
# % is set by controls: 0 for no effect and ±100 for the full control effect.
SMILES,outcome,"activity change, negative = cytotoxicity"
C[C@@H]1O[C@@H](O[C@H]2[C@H](O)[C@@H](O)[C@H](OC[C@H]3O[C@@H](OC(=O)[C@]45CCC(C)(C)C[C@H]4C4=CCC6[C@@]7(C)C[C@@H](O)[C@H](O)[C@@](C)(CO)C7[C@H](O)C[C@@]6(C)[C@]4(C)CC5)[C@H](O)[C@@H](O)[C@@H]3O)O[C@@H]2CO)[C@H](O)[C@H](O)[C@H]1O (some centres undefined),inactive [at 9.29 µM],
CC1(C(=O)O)CC[C@]2(C(=O)OC3OC(CO)C(O)C(O)C3O)CC[C@]3(C)C(=CCC4[C@@]5(C)CC[C@H](OC6OCC(O)C(O)C6OC6OC(CO)C(O)C(O)C6O)C(C)(C)C5CC[C@]43C)C2C1 (some centres undefined),inactive [at 9.29 µM],
COC1OC(=O)C2=C1C1(C)CCCC(C)(C)C1CC2O (centres undefined),,3.06% (inactive)
CC1=C(CO)C2(C)CCCC(C)(C)C2C(O)C1O (centres undefined),inactive,
COc1cccc(CN(C(=O)CC(C)(C)C)C2CC(C(=O)N3CCNCC3)N(Cc3ccc4c(c3)OCO4)C2)c1 (centres undefined),,1.15% (inactive)
O=C(/C=C/c1ccc(O)cc1)OC[C@H]1O[C@H](O[C@@]2(CO)O[C@@H](CO)[C@H](O)[C@H]2O)[C@H](O)[C@@H](O)[C@@H]1O,inactive [at 17.3 µM],
C#CCCCn1cc(-c2cccc3c2N[C@@H](C)CC(=O)N3)cn1,,-25.3% (inactive)
COc1cccc(Cn2ncc3c4sc(S(C)=O)cc4n(C)c3c2=O)c1 (centres undefined),,-12.9% (inactive)

# Test system: Zika virus NS2B-NS3 protease (unlinked complex)
# Test: Primary screen GU Rhodamine qHTS for Zika virus inhibitors: Unlinked NS2B-NS3 protease assay (AID 1347159); note: nearly all actives have a fitted effect of over 60% in size
# Details: Recombinant ZIKV NS2B-NS3 protease, Rhodamine110 substrate fluorescence; series mostly up to 107 µM; activity change, negative = inhibition: at the top concentration
# Method in brief: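 A qHTS format was used, with compound concentrations ranging up to 114 microM. Each compound was preincubated with 25 nM NS2B-NS3 protease, and the substrate was then added at 1.5 microM. Curves were fitted with a 4-parameter Hill model.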
row,SMILES,"activity change, negative = inhibition"
1,O=C(NCCN1CCCC1)c1cc(-c2ccc(CN3CCOCC3)cc2)nc2ccc(F)cc12,-28.3% [at 57.1 µM] (inactive)
2,CC(C)NC(=O)c1ccc(C#Cc2ccncc2)cn1,-5.77% (inactive)
3,CC(C)=CCC/C(C)=C/CO[C@@H]1O[C@H](CO[C@@H]2OC[C@](O)(CO)[C@H]2O)[C@@H](O)[C@H](O)[C@H]1O,4.33% [at 57.1 µM] (inactive)
4,CC1=C(C(=O)OC2OC(COC3OC(CO)C(O)C(O)C3O)C(O)C(O)C2O)C(C)(C)CCC1 (centres undefined),-9.92% [at 57.1 µM] (inactive)
5,CC1(C)CC[C@]2(C(=O)O[C@@H]3O[C@H](CO)[C@@H](O)[C@H](O)[C@H]3O)CC[C@]3(C)C(=CCC4[C@@]5(C)CC[C@H](O[C@@H]6O[C@H](C(=O)O)[C@@H](O[C@@H]7O[C@H](CO)[C@@H](O)[C@H](O)[C@H]7O)[C@H](O)[C@H]6O)C(C)(C)C5CC[C@]43C)C2C1 (some centres undefined),-3.99% [at 32.5 µM] (inactive)
6,N#Cc1ccc(C2CCCc3cncn32)cc1 (centres undefined),-18% [at 57.1 µM] (inactive)
7,NC(N)=NCCC[C@H](NC(=O)c1sccc1NS(=O)(=O)c1cccc2nsnc12)C(=O)O,-5.82% (inactive)
8,O=C(c1c2ccccc2cc2ccccc12)N1CCC(N2CCC[C@@H](C(=O)N3CCOCC3)C2)CC1,-0.16% (inactive)
9,Cc1oc(S(=O)(=O)N2CCCCC2)cc1NC(=O)Nc1ccccc1,-22.1% (inactive)
10,CC1=CC(=O)[C@]2(O[C@@H]3O[C@@H](C)[C@H](O)[C@@H](O)[C@H]3O)C=CO[C@@H](O[C@@H]3O[C@H](CO)[C@@H](O)[C@H](O)[C@H]3O)[C@H]12,-9.43% [at 57.1 µM] (inactive)
11,CC1CC(O)/C=C/C(O)/C=C\C(=O)O1 (centres undefined),19.2% [at 171 µM] (inactive)
12,C=C1[C@H](OC(C)=O)[C@H]2[C@@H](OC(C)=O)C(C)C[C@]2(OC(C)=O)C(=O)[C@H](C)/C=C/C(C)(C)C(=O)[C@H](OC(=O)C(C)C)[C@H]1OC(C)=O (some centres undefined),18.8% [at 32.5 µM] (inactive)
13,COC(=O)C[C@@H]1C(C(=O)O)=CO[C@@H](O[C@@H]2O[C@H](CO)[C@@H](O)[C@H](O)[C@H]2O)/C1=C\COC(=O)/C=C/c1ccc(O)c(OC)c1,14.1% [at 32.5 µM] (inactive)
14,CC(C)C1(O)NC(=O)C(CC2(O)c3ccccc3N3C(=O)C(C)(C)NC32)n2c1nc1ccccc1c2=O (centres undefined),5.38% [at 57.1 µM] (inactive)
15,CC(C)=CCC/C(C)=C/CO[C@@H]1O[C@H](CO[C@@H]2O[C@@H](CO)[C@H](O)[C@H]2O)[C@@H](O)[C@H](O)[C@H]1O,0.0353% [at 57.1 µM] (inactive)
16,CCC12CCCN3CCc4c(n(c5ccccc45)C(O)C1)C32 (centres undefined),-12.8% (inactive)
17,COC(=O)C1=COC(O[C@@H]2O[C@H](CO)[C@@H](O)[C@H](O)[C@H]2O)/C(=C\COC(=O)/C=C/c2ccccc2)C1CC(=O)OCCc1ccc(O)cc1 (some centres undefined),-4.59% [at 32.5 µM] (inactive)
18,CC1=C2CC(C)(C)CC2C(O)C2=C(C1)C(=O)OC2O (centres undefined),-8.12% (inactive)
19,COc1ccnc2[nH]cc(C(=O)C(=O)N3CCN(C(=O)c4ccccc4)CC3C)c12 (centres undefined),-29.7% (inactive)
20,C=C1[C@H](OC(C)=O)[C@H]2[C@@H](OC(=O)c3ccccc3)[C@@H](C)C[C@]2(O)[C@@H](OC(C)=O)[C@H](C)/C=C/C(C)(C)C(=O)[C@H](OC(C)=O)[C@H]1OC(C)=O,5.16% [at 32.5 µM] (inactive)
21,C[C@]1(OC(=O)/C=C\c2ccc(O)cc2)C[C@@H](O)[C@]2(O)C=CO[C@@H](O[C@@H]3O[C@H](CO)[C@@H](O)[C@H](O)[C@H]3O)C12 (some centres undefined),1.83% [at 57.1 µM] (inactive)
